Laboratory results taken from the supplement of paper PMC6555819.

Key:
Assay in all cases: PBM binding z-score (relative to random genomic background probes); higher = stronger binding; sequences stand for … in GC…GCGATTGACAGCGTAGAATGAAGG
[1] = system: PPARg:RXRa DBDmut IVT, anti-RXR (DBD mutation: RXRa K156A/R161A, NR concentration 270 nM, RXRa partner concentration 90 nM)
Method in brief: (§1)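 Binding z-scores take random background probes as their reference. They come from custom Agilent 4×180K protein-binding microarrays incubated 1 h with ligand-free nuclear receptor dimers, with antibodies against each partner (one per run) detecting binding. Scanned fluorescence was regression-normalized.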

[2] = system: PPARg:RXRa IVT, anti-PPARg (NR concentration 270 nM, RXRa partner concentration 90 nM)
Method in brief: as §1

[3] = system: PPARg DBDmut:RXRa IVT, anti-PPARg (DBD mutation: PPARg1 K132A/R137A, NR concentration 270 nM, RXRa partner concentration 90 nM)
Method in brief: as §1

[4] = system: PPARg DBDmut IVT, anti-PPARg (DBD mutation: PPARg1 K132A/R137A, NR concentration 270 nM)
Method in brief: as §1

[5] = system: PPARg homodimer (NR concentration 180 nM)
Method in brief: as §1

[6] = system: PXR:RXRa (NR concentration 270 nM, RXRa partner concentration 90 nM)
Method in brief: as §1

[7] = system: PXR homodimer (NR concentration 270 nM)
Method in brief: as §1

[8] = system: RARa:RXR (NR concentration 270 nM, RXRa partner concentration 90 nM)
Method in brief: as §1

[9] = system: RARa homodimer (NR concentration 270 nM)
Method in brief: as §1

[10] = system: RARb:RXRa (NR concentration 270 nM, RXRa partner concentration 90 nM)
Method in brief: as §1

Sequence	PBM binding z-score [1]	PBM binding z-score [2]	PBM binding z-score [3]	PBM binding z-score [4]	PBM binding z-score [5]	PBM binding z-score [6]	PBM binding z-score [7]	PBM binding z-score [8]	PBM binding z-score [9]	PBM binding z-score [10]
ACTAGCAGTCCAAGGGTCACTCAAGATTAGTCCG	-0.304	1.77	0.198	-0.0845	1.69	3.03	0.168	3.39	-0.132	3.35
TCTGCGAGGTCAACGATGGTCAGCTAATCTGCTA	3.66	4.67	0.567	1.25	3.27	5.4	1.03	5.37	0.126	5.18
CCTACTGGGCCAAAGTTCATTGATTCCAATGCTC	4.73	6.06	-0.1	-0.115	4.94	4.5	8.31	2.99	0.508	3.13
TGTTGTAGATCAACAGGAGGTTAAGAAAGATCGA	-0.279	0.51	0.32	0.601	0.107	0.714	-0.0905	0.912	-0.122	0.386
ATACCAAGGTGATCGTGAGCTCGTTGATACTAAC	0.283	1.08	0.353	0.874	0.404	-0.0195	-0.182	0.256	0.0437	0.555
GATACAGGGTCAAGGCCATAGTACGCGTATTGAT	2.5	4.05	0.702	-0.195	1.64	3.94	0.404	4.65	0.823	4.41
ATCTCTAGGTAACAAGTGCAGTGAAAGAGAGGAC	2.78	2.62	1.24	0.573	0.521	0.133	0.353	0.0235	0.451	0.586
ATCTCTAGGTACAGATAGTTCAGTGAATGCAAAT	-0.154	0.347	1.38	1.2	0.865	0.698	1.5	0.218	0.726	0.832
TCATGTAGATCAACAGGAGGTTAAGAAAGATCGA	1.44	0.504	0.449	0.653	-0.00792	0.814	-0.17	1.3	0.399	0.499
TGTCAAAGTTCAAAGGTAACGTAAGTATCCACAC	0.64	4.66	1.24	1.15	2.16	5.77	3.43	6.45	0.967	5.11
CCTTACGGGTCACTCCAGGTTTTAGCATCGGAGT	2.81	3.28	2.95	0.802	3.03	3.61	0.181	4.14	0.643	3.68
CAAACTAGGTTACGAAAGGTCAAAGTCGAATGAC	7.07	7.68	2.53	2.93	4.81	6.22	1.73	6.69	3.24	4.82
